From PubChem BioAssay AID1159580 (chemical genetic matrix, 2015)
Among all 5,500 compounds or so, about 2,000 (36%) were called active. Roughly 18% stayed inconclusive and do not appear here. No stated cut-off is given here; in the data, active means normalized growth mostly below about 0.91 (no sharp cut-off); inconclusive means no clear call, values can overlap the other calls; inactive means mostly above about 0.92. The list shows a part of the results.

Test: chemical genetic growth profiling, strain panel (AID 1159580);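 further: tested at 20 µM; growth read once vehicle control cultures reached saturation at 30 °C; 1 = growth at the plate median or of vehicle wells; lower values mean less growth of the strain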
Settings: S. cerevisiae deletion strains, growth OD

Measured: normalized growth

O[C@@H]1[C@H](O)CO[C@H]1O
inactive: locus YHR030C, strain SLT2, active compounds read low 0.995 | locus YHR079C, strain IRE1, active compounds read low 0.997 | locus YJL095W, strain BCK1, active compounds read low 1.01 | locus YJR066W, strain TOR1, active compounds read low 0.945 | locus YLR113W, strain HOG1, active compounds read low 1 | locus YNL183C, strain NPR1, active compounds read low 0.965 | locus YOR231W, strain MKK1, active compounds read low 0.992 | locus YPL256C, strain CLN2, active compounds read low 0.988
